Results reported in PubChem BioAssay (NCI).
About 83,000 compounds went through this panel and 20% of them were active in at least one assay; those are over-represented in the sample as a whole.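 Testing used 96-well plates and a 48-hour single-concentration exposure. Example: -40 means 40% of the starting cells died.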 Values without a mark were called inactive. The source made the active and inactive calls. How the source made its calls: active means growth percent below 10; inactive means the rest.

How the values were obtained:
Test in all cases: NCI-60 one-dose screen, 48 h (100 = growth as untreated, 0 = no growth, -100 = all killed)
Details in all cases: 10 µM unless noted
EKVX NSCLC = test system: EKVX NSCLC
SN12C renal = test system: SN12C renal
UO-31 renal = test system: UO-31 renal
TK-10 renal = test system: TK-10 renal
ACHN renal = test system: ACHN renal
CAKI-1 renal = test system: CAKI-1 renal
A498 renal = test system: A498 renal
CCRF-CEM leukemia = test system: CCRF-CEM leukemia
MOLT-4 leukemia = test system: MOLT-4 leukemia
SR leukemia = test system: SR leukemia
RPMI-8226 leukemia = test system: RPMI-8226 leukemia
OVCAR-8 ovarian = test system: OVCAR-8 ovarian
OVCAR-5 ovarian = test system: OVCAR-5 ovarian
OVCAR-4 ovarian = test system: OVCAR-4 ovarian
SK-OV-3 ovarian = test system: SK-OV-3 ovarian
IGROV1 ovarian = test system: IGROV1 ovarian
OVCAR-3 ovarian = test system: OVCAR-3 ovarian
HS 578T breast = test system: HS 578T breast
NCI/ADR-RES ovarian = test system: NCI/ADR-RES ovarian
T-47D breast = test system: T-47D breast

Work on `O=C(CSc1nc2sc3c(c2c(=O)n1-c1ccc(Cl)cc1)CCCC3)NNC(=O)Nc1ccc(Cl)c(C(F)(F)F)c1` yielded a growth (EKVX NSCLC) of 41%, a growth (SN12C renal) of 32.3% and a growth (UO-31 renal) of 30.4%. For the same compound, the growth (TK-10 renal) was 38.3%, the growth (ACHN renal) was 13.3% and the growth (CAKI-1 renal) was 34.6%. For the same compound, the growth (A498 renal) was -15.5% (active), the growth (CCRF-CEM leukemia) was 13.5% and the growth (MOLT-4 leukemia) was 6.67% (active). The growth (SR leukemia) was 8.77% (active), the growth (RPMI-8226 leukemia) was 0.887% (active) and the growth (OVCAR-8 ovarian) was 27.2%. The growth (OVCAR-5 ovarian) was 49.4%, the growth (OVCAR-4 ovarian) was 16% and the growth (SK-OV-3 ovarian) was 74.9%. The growth (IGROV1 ovarian) was 29.7%, the growth (OVCAR-3 ovarian) was 4.44% (active) and the growth (HS 578T breast) was 69.4%. The growth (NCI/ADR-RES ovarian) was 61% and the growth (T-47D breast) was -34.2% (active).
For `Nc1cc(-c2c[nH]c3ccc(F)cc23)nc2cc(-c3c[nH]c4ccc(F)cc34)nn12`, the growth (EKVX NSCLC) was 78.2%, the growth (SN12C renal) was 99% and the growth (UO-31 renal) was 75.8%. It also gave a growth (TK-10 renal) of 118%, a growth (ACHN renal) of 66.3% and a growth (CAKI-1 renal) of 77.8%. The growth (A498 renal) was 67.8%, the growth (CCRF-CEM leukemia) was 7.99% (active) and the growth (MOLT-4 leukemia) was 39%. For the same compound, the growth (SR leukemia) was -22.1% (active), the growth (RPMI-8226 leukemia) was 30.7% and the growth (OVCAR-8 ovarian) was 89.8%. For the same compound, the growth (OVCAR-5 ovarian) was 115%, the growth (OVCAR-4 ovarian) was 96.1% and the growth (SK-OV-3 ovarian) was 135%. It also gave a growth (IGROV1 ovarian) of 94.8%, a growth (OVCAR-3 ovarian) of 94.4% and a growth (HS 578T breast) of 112%. The growth (NCI/ADR-RES ovarian) was 93% and the growth (T-47D breast) was 81.7%.
With `Cc1c(Nc2nnc(SCC(=O)Nc3sc4c(c3C#N)CCCC4)s2)c(=O)n(-c2ccccc2)n1C` the growth (EKVX NSCLC) was 97.4%, the growth (SN12C renal) was 106% and the growth (UO-31 renal) was 97.3%. The growth (TK-10 renal) was 135%, the growth (ACHN renal) was 100% and the growth (CAKI-1 renal) was 110%. It also gave a growth (A498 renal) of 109%, a growth (CCRF-CEM leukemia) of 99.4% and a growth (MOLT-4 leukemia) of 92.7%. It also gave a growth (SR leukemia) of 98.5%, a growth (RPMI-8226 leukemia) of 96.7% and a growth (OVCAR-8 ovarian) of 100%. It also gave a growth (OVCAR-5 ovarian) of 114%, a growth (OVCAR-4 ovarian) of 108% and a growth (SK-OV-3 ovarian) of 120%. The growth (IGROV1 ovarian) was 104%, the growth (OVCAR-3 ovarian) was 99.1% and the growth (HS 578T breast) was 109%. For the same compound, the growth (NCI/ADR-RES ovarian) was 99.5% and the growth (T-47D breast) was 97.3%.
In the case of `O=c1/c(=C\c2ccc(-c3ccccc3)o2)sc2nc(-c3ccccc3)nn12`, the growth (EKVX NSCLC) is reported as 99.9%, the growth (SN12C renal) is reported as 97.3% and the growth (UO-31 renal) is reported as 89%. For the same compound, the growth (TK-10 renal) was 95.1%, the growth (ACHN renal) was 102% and the growth (CAKI-1 renal) was 96.4%. The growth (A498 renal) was 84.3%, the growth (CCRF-CEM leukemia) was 101% and the growth (MOLT-4 leukemia) was 108%. The growth (SR leukemia) was 102%, the growth (RPMI-8226 leukemia) was 102% and the growth (OVCAR-8 ovarian) was 105%. It also gave a growth (OVCAR-5 ovarian) of 104%, a growth (OVCAR-4 ovarian) of 107% and a growth (SK-OV-3 ovarian) of 105%. The growth (IGROV1 ovarian) was 103%, the growth (HS 578T breast) was 95.4% and the growth (NCI/ADR-RES ovarian) was 101%. For the same compound, the growth (T-47D breast) was 92.9%.
`O=C(c1ccc(Cl)cc1)C1[C@H](c2ccc(Cl)cc2)[C@@H](c2ccccc2)NC12C(=O)Nc1ccc(Br)cc12` (some centres not stated) was tested, and the growth (EKVX NSCLC) was 43.6%, the growth (SN12C renal) was -48.8% (active) and the growth (UO-31 renal) was 28.5%. The growth (TK-10 renal) was 50.4%, the growth (ACHN renal) was 14.3% and the growth (CAKI-1 renal) was 27.6%. The growth (A498 renal) was 59.2%, the growth (CCRF-CEM leukemia) was 36.8% and the growth (MOLT-4 leukemia) was 6.17% (active). For the same compound, the growth (SR leukemia) was -5% (active), the growth (RPMI-8226 leukemia) was 18.2% and the growth (OVCAR-8 ovarian) was 38.3%. It also gave a growth (OVCAR-5 ovarian) of 52.8%, a growth (OVCAR-4 ovarian) of 44.6% and a growth (SK-OV-3 ovarian) of 101%. It also gave a growth (IGROV1 ovarian) of 35.9%, a growth (HS 578T breast) of 58.2% and a growth (NCI/ADR-RES ovarian) of 28.8%. It also gave a growth (T-47D breast) of 31.2%.
In the case of `CC(C)(C)Nc1nc2c(OCCc3ccccc3)cccn2c1-c1cccc(F)c1`, the growth (EKVX NSCLC) is reported as 5.55% (active), the growth (SN12C renal) is reported as 6.27% (active) and the growth (UO-31 renal) is reported as -11% (active). The growth (TK-10 renal) was -6.22% (active), the growth (ACHN renal) was 5.29% (active) and the growth (CAKI-1 renal) was -11.5% (active). The growth (A498 renal) was -18.9% (active), the growth (CCRF-CEM leukemia) was 3.62% (active) and the growth (MOLT-4 leukemia) was -0.489% (active). The growth (SR leukemia) was -0.873% (active), the growth (RPMI-8226 leukemia) was -22.6% (active) and the growth (OVCAR-8 ovarian) was 10.2%. The growth (OVCAR-5 ovarian) was 14.2%, the growth (OVCAR-4 ovarian) was 19.2% and the growth (SK-OV-3 ovarian) was -17% (active). For the same compound, the growth (IGROV1 ovarian) was 10.1%, the growth (HS 578T breast) was -4.86% (active) and the growth (NCI/ADR-RES ovarian) was 3.69% (active). The growth (T-47D breast) was 5.21% (active).
For `Nc1c(C(=O)Nc2ccc(Cl)cc2)sc2nc(-c3cnccn3)cc(-c3cccs3)c12`, the growth (EKVX NSCLC) was 71.7%, the growth (SN12C renal) was 66.6% and the growth (UO-31 renal) was 67.7%. For the same compound, the growth (TK-10 renal) was 118%, the growth (ACHN renal) was 17% and the growth (CAKI-1 renal) was -6.36% (active). It also gave a growth (A498 renal) of 82.3%, a growth (CCRF-CEM leukemia) of 88.6% and a growth (MOLT-4 leukemia) of 70.1%. It also gave a growth (SR leukemia) of 40.7%, a growth (RPMI-8226 leukemia) of 85.1% and a growth (OVCAR-8 ovarian) of 48.1%. For the same compound, the growth (OVCAR-5 ovarian) was 66.2%, the growth (OVCAR-4 ovarian) was 61.3% and the growth (SK-OV-3 ovarian) was 74.1%. The growth (IGROV1 ovarian) was 74.2%, the growth (OVCAR-3 ovarian) was 62.7% and the growth (HS 578T breast) was 47.1%. For the same compound, the growth (NCI/ADR-RES ovarian) was 68.3% and the growth (T-47D breast) was 96.7%.
